Laboratory results published in ChEMBL document CHEMBL2218924, “A broad activity screen in support of a chemogenomic map for kinase signalling research and drug discovery” (Biochem J, 2013).

What follows are compounds tested against T1, NUAK family SNF1-like kinase 1 (Homo sapiens) (UniProt O60285). Conditions: at 10 µM.
T1 sequence (whole entry): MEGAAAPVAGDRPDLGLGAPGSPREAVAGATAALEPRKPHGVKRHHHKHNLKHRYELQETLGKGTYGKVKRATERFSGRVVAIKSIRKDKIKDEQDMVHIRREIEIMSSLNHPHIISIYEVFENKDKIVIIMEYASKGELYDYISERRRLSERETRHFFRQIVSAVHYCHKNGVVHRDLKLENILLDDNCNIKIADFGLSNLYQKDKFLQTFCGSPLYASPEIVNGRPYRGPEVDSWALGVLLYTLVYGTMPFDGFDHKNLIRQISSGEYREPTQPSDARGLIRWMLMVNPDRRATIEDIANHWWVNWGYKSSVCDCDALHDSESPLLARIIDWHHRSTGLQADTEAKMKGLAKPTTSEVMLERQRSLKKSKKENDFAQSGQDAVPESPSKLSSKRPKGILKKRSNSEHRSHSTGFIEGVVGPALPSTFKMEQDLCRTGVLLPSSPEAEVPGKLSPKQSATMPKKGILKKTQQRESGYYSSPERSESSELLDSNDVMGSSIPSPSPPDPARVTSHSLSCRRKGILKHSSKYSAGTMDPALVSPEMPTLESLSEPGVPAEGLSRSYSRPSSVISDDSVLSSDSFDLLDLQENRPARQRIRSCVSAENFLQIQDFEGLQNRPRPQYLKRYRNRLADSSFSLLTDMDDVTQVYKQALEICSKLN

Compound | residual activity [%]
O=C1C(Cl)=C(N2C(=O)CCC2=O)C(=O)c2ccccc21 | 84
O=C(O)/C=C/c1cc(Br)c(Br)c(Br)c1Br | 94
Nc1n[nH]c2nc3ccccc3nc12 | 40
O=C(c1cc2cc(O)ccc2[nH]1)c1cc2cc(O)ccc2[nH]1 | 20
Oc1cccc(-c2nc(N3CCOCC3)c3oc4ncccc4c3n2)c1 | 99
O=C(NC(NC(=S)Nc1ccc(F)c([N+](=O)[O-])c1)C(Cl)(Cl)Cl)C(c1ccccc1)c1ccccc1 (configuration not stated) | 86
CCCCc1c(-c2ccc(OC)cc2)[nH]c2nccnc12 | 22
CCCC(=O)Oc1ccc2[nH]c(C(=O)c3cc4ccccc4[nH]3)cc2c1 | 84
COc1cc2nccc(Oc3ccc(NC(=S)NC(=O)c4ccccc4C)cc3)c2cc1OC | 74
O=C1Cc2c([nH]c3ccc(Br)cc23)-c2ccccc2N1 | 2
NCCNc1ncc(C(N)=O)c(Nc2cccc(C(F)(F)F)c2)n1 | 13
O=C1Nc2ccc(Cl)cc2/C1=C/c1cc(Cl)c(O)c(Cl)c1 | 50
CC(C)(C)n1nc(Cc2cccc3ccccc23)c2c(N)ncnc21 | 92
COc1ccc(Cl)cc1NC(=O)Nc1cc(C)nc2ccccc12 | 92
O=c1cc(N2CCNCC2)oc2c(-c3ccccc3)cccc12 | 82
Nc1ncnc2c1c(-c1ccc(Oc3ccccc3)cc1)cn2C1CCCC1 | 67
O=C1NC(=O)c2c1c1c3ccccc3[nH]c1n1cncc21 | 13
O=c1cc(N2CCOCC2)oc2c1ccc1ccccc12 | 85
CN(C)S(=O)(=O)c1ccc2c(c1)/C(=C/c1cc3c([nH]1)CCCC3)C(=O)N2 | 3
CCOC(=O)c1c(C)[nH]c(/C=C2\C(=O)Nc3ccccc32)c1C | 85
O=C1NC(=O)C(c2c[nH]c3ccccc23)=C1c1c[nH]c2ccccc12 | 24
CCN(CC)CCNC(=O)c1c(C)[nH]c(/C=C2\C(=O)Nc3ccc(Cl)cc32)c1C | 6
CC(C)c1nn(-c2c(Cl)cccc2Cl)c2nc(Cc3ccc(OCCO)cc3)[nH]c(=O)c12 | 72
c1ccc(-c2cnc(Nc3ccc(OCCN4CCCC4)cc3)s2)cc1 | 27
O=C1Cc2c([nH]c3ccc([N+](=O)[O-])cc23)-c2ccccc2N1 | 9
O=C(CCCc1ccc(-c2ccccc2F)cc1)Nc1ccc(O)cc1 | 78
Cn1c2ccccc2c2c3c(c4c5ccccc5n(CCC#N)c4c21)CNC3=O | 6
